A short description of assay [1]: resazurin metabolic signal in HepG2 cells – cell-based, resazurin fluorescence, 24 h, PK04 Diversity Set, profiling panel (AID 1172). The settings on record: HepG2 viability, higher = more signal. A general note: The colour change of resazurin is a common sign of viable cells or microbes.
Assay [2] is described as follows: budding yeast growth changes without added modifier – OD600, strain BY4716, 24 h, basal condition, primary screen (AID 1173). The settings on record: S. cerevisiae BY4716 growth, OD600, 24 h; higher = more signal, called active from +8 up or from −8 down.
The nature of assay [3]: viability profiling in MM1S myeloma cells – cell-based, resazurin fluorescence, basal, 24 h, PK04 Diversity Set, profiling panel (AID 1174).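 Note: MM1S multiple myeloma cell line.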 The settings on record: higher = more signal, called active from +8 up or from −8 down.
For assay [4], the target named is Dihydroorotate dehydrogenase (quinone), mitochondrial (Plasmodium falciparum (isolate 3D7)) (UniProt Q08210). Put plainly: inhibition of P. falciparum DHODH – biochemical, C-terminal His tag, absorbance 600 nm, primary screen (AID 1175).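 Note: recombinant parasite enzyme with a five histidine tag at its C terminus.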 The settings on record: PfDHODH enzyme, DCIP absorbance 600 nm; higher = more signal, called active from +8 up or from −8 down.
Dihydroorotate dehydrogenase (quinone), mitochondrial (Plasmodium falciparum (isolate 3D7)), sequence (Q08210 whole entry, looked up): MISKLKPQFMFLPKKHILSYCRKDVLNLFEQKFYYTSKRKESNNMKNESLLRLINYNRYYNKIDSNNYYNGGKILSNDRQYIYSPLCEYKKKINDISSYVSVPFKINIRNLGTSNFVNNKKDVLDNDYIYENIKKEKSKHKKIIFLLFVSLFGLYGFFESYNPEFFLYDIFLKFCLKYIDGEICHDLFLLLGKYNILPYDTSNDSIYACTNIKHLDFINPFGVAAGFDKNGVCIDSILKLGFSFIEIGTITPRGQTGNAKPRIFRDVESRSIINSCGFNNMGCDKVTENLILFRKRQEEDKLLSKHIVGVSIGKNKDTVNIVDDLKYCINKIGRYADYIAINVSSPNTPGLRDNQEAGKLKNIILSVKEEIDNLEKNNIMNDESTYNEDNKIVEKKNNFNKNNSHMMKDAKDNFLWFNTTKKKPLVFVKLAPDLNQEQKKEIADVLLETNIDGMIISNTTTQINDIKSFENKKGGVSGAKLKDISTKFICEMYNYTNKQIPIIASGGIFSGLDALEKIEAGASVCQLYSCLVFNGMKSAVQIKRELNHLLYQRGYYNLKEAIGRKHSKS
Assay [5] is described as follows: inhibition of PAO1 biofilm formation – strain PAO1, LB-PBS medium, absorbance 600 nm, primary screen (AID 1176). The settings on record: P. aeruginosa PAO1 growth/biofilm, A600, 12 h; higher = more signal.
A short description of assay [6]: growth modulation of vineyard yeast isolate – strain RM11-1a, OD600, basal, 24 h, primary screen (AID 1177).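 Note: cultures grown under basal conditions with no added stressor.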 The settings on record: S. cerevisiae RM11-1a growth, OD600, 24 h; higher = more signal, called active from +8 up or from −8 down.
Assay [7] can be described thus: growth of efflux-deficient E. coli DRC39 – strain DRC39, OD650, 24 h, E. coli filamentation inducers, primary screen (AID 1178).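 Note: growth measured as culture turbidity by optical density at 650 nm.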 The settings on record: E. coli DRC39 acrAB, higher = more signal, called active from +8 up or from −8 down.
A short description of assay [8]: growth of efflux-deficient E. coli DRC39 – strain DRC39, OD650, 48 h, E. coli filamentation inducers, primary screen (AID 1179).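 Note: screen aims at cell division blockers that make cells filament.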 The settings on record: E. coli DRC39 delta-acrAB growth, higher = more signal, called active from +8 up or from −8 down.
A short description of assay [9]: viability profiling in RPMI8226 myeloma cells – cell-based, resazurin fluorescence, basal, 24 h, PK04 Diversity Set, profiling panel (AID 1180).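 Note: RPMI8826 multiple myeloma cell line at 5000 cells per well.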 The settings on record: higher = more signal.
Assay [10] deals with E3 ubiquitin-protein ligase XIAP (Homo sapiens) (UniProt P98170). Put plainly: small molecules binding XIAP protein – biophysical, small-molecule microarray, fluorescence 635 nm, primary screen (AID 1181).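 Note: score merges 667 nm emission and signal to noise over triplicate slides.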 The settings on record: higher = more signal.
E3 ubiquitin-protein ligase XIAP (Homo sapiens), sequence (P98170 whole entry, looked up, the tested form may be a part): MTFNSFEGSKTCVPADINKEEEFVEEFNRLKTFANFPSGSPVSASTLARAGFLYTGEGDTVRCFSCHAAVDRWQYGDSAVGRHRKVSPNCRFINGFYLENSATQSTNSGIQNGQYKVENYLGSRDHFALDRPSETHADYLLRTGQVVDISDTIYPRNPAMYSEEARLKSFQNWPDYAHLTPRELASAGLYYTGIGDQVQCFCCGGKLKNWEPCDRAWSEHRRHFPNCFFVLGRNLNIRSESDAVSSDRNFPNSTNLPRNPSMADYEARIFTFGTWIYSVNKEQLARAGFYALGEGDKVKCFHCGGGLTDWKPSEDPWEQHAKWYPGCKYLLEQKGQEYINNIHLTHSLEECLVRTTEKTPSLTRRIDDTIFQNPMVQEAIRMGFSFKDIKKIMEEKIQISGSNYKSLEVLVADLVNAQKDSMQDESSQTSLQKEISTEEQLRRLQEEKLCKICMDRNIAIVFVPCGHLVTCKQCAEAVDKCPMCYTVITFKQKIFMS
The test system of assay [11] is XIP peptide (Xip251-270) binding. Nature of the assay: XIP fragment 251-270 binding compounds – biochemical, small-molecule microarray, fluorescence 635/667 nm, 0.1 µg/mL protein, primary screen (AID 1182). The settings on record: fluorescent protein binding, 635 nm, higher = more signal, called active from +8 up or from −8 down.
A further assay relates to XIP peptide (Xip251-270). Put plainly: compounds binding XIP fragment 251-270 – biochemical, small-molecule microarray, fluorescence 635/667 nm, 0.5 µg/mL protein, primary screen (AID 1183). The settings on record: fluorescence 635 nm, higher = more signal.
Assay [12] in a line: blood-stage malaria parasite viability loss – strain 3D7, DAPI fluorescence, 100 nL, primary screen (AID 1184).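 Note: parasites grown inside human red blood cells in medium with human serum.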 The settings on record: P. falciparum 3D7 growth, 3 d, higher = more signal.
In assay [13] the target is Homeobox protein Hox-A13 (Mus musculus) (UniProt Q62424). Put plainly: disruptors of Hoxa13 oligonucleotide interaction – biochemical, fluorescence polarization, labeled oligonucleotide, primary screen (AID 1185). The settings on record: Hoxa13:DNA binding, 15 min, higher = more signal, called active from +8 up or from −8 down.
Homeobox protein Hox-A13 (Mus musculus), sequence (Q62424 whole entry, looked up): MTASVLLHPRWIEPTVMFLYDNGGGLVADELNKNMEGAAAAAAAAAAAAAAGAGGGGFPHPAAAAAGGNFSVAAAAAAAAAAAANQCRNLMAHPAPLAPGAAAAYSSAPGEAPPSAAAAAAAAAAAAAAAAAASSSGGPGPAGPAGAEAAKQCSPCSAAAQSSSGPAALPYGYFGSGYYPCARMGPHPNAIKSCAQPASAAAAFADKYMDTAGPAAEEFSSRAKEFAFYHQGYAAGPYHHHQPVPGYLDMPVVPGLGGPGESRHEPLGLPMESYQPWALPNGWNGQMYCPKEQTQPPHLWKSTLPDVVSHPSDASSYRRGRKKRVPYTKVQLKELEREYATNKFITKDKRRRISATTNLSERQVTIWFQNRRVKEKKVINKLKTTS
The nature of assay [14]: blockers of DNA damage checkpoint Chk1 activation – imaging, HeLa, hydroxyurea, phospho-Chk1 antibody, percent positive cells, primary screen (AID 1186). The settings on record: hydroxyurea-induced phospho-Chk1 immunofluorescence imaging, higher = more signal.
Assay [15] in a line: blockers of DNA damage checkpoint Chk1 activation – imaging, HeLa, hydroxyurea, phospho-Chk1 nuclear intensity, primary screen (AID 1187). The settings on record: hydroxyurea-induced phospho-Chk1 immunofluorescence imaging, higher = more signal.

Structures are written as SMILES. The source made the active and inactive calls. Unless noted, the rule behind the calls is not given here.

Regarding `CCCCC(=O)N(CCN1CCOCC1)[C@@H]1CC(C(=O)NCCO)=C[C@H](Oc2c(I)cc(CO)cc2OC)[C@H]1O`, the z-score in assay [1] was 0.246; in [2] it was -1.23 (inactive); in assay [3], 0.0671 (inactive); in [5] it was 0.118 (inactive); in [6], 0.615 (inactive); in [7] it was 1.34 (inactive). Moreover, the z-score in [8] is 1.15 (inactive); in assay [9], 0.29; in [12], -0.0342; in [13], -4.26 (inactive); in assay [14] it was -0.686 (inactive); in assay [15], -0.31 (inactive). The composite z-score in assay [4] was 0.229 (inactive); in [10], -0.22; in assay [11] it was 0.763 (inactive); with XIP peptide (Xip251-270), 0.918.
On to `C=CCN1C(=O)[C@@]2(O[C@@H](CCO)[C@H]([Si](C)(C)c3ccc(OC)cc3)[C@H]2C)c2cc(N3CCOC3=O)ccc21`, for which the z-score in [1] is -5.76; in [2], 1.07 (inactive); in assay [3], -8.77 (active); in assay [5] it was 0.519 (inactive); in assay [6], 4.47 (inactive); in assay [7], 0.891 (inactive). Further, the z-score was 0.231 (inactive) in assay [8]; -6.2 in [9]; -2.39 in assay [12]; -5.97 (inactive) in assay [13]; -0.0674 (inactive) in assay [14]; 0.0448 (inactive) in assay [15]. Moreover, the composite z-score was 1.58 (inactive) in assay [4], -0.0807 in [10], 0.341 (inactive) in assay [11] and 0.68 in the assay on XIP peptide (Xip251-270).
Regarding `COCC(=C=CC[C@@H](O)c1cccc(OCCO)c1)CCO`, the z-score was -0.161 in assay [1]; -0.773 (inactive) in assay [2]; -0.0845 (inactive) in assay [3]; -0.59 (inactive) in assay [5]; -0.357 (inactive) in [6]; 0.583 (inactive) in assay [7]. Further, the z-score in [8] is 0.464 (inactive); in [9], -0.0794; in [12], -0.315; in assay [13] it was -1.85 (inactive); in assay [14] it was -1.38 (inactive); in assay [15] it was -0.0691 (inactive). Moreover, the composite z-score in [4] is -2.07 (inactive); in assay [10], -0.241; in assay [11] it was 1.14 (inactive); in the assay on XIP peptide (Xip251-270), -0.347.
As for `COc1cc(NN2C(C(O)C3CCCCC3)C=CC3C(=O)N(c4ccccc4)C(=O)C32)cc(OC)c1OC` (centres undefined), the z-score was -1.64 in [1]; 1.2 (inactive) in [2]; -1.62 (inactive) in [3]; 0.698 (inactive) in [5]; 0.135 (inactive) in [6]; -0.0089 (inactive) in [7]. The z-score was -0.545 (inactive) in assay [8]; -1.67 in assay [9]; -0.495 in assay [12]; -4.43 (inactive) in assay [13]; 0.0699 (inactive) in assay [14]; -0.253 (inactive) in [15]. For the same compound, the composite z-score in assay [4] is -0.0779 (inactive); in assay [10], 0.337; in assay [11], 1.15 (inactive); with XIP peptide (Xip251-270), 0.751.
In the case of `O=C1C[C@@](C(=O)NCC(F)(F)F)(c2ccc([N+](=O)[O-])cc2)[C@@H](c2ccc(CO)cc2)N1CC12CC3CC(CC(C3)C1)C2`, the z-score in [1] was -1.85; in assay [2] it was 0.188 (inactive); in assay [3], -1.4 (inactive); in assay [5], 0.36 (inactive); in assay [6] it was 0.419 (inactive); in assay [7], -0.229 (inactive). Also, the z-score is -0.684 (inactive) in assay [8]; -2.92 in assay [9]; -1.43 in [12]; -4.42 (inactive) in [13]; -0.123 (inactive) in assay [14]; -0.661 (inactive) in assay [15]. Also, the composite z-score in assay [4] is 0.042 (inactive); in assay [10], 0.144; in assay [11], 1.13 (inactive); in the assay on XIP peptide (Xip251-270) it was 0.709.
With `COCCOC(=O)N1C(=O)[C@@]2(c3cc(C#Cc4ccc(OC)cc4)ccc31)[C@H](C(=O)NC[C@H](O)c1ccccc1)[C@H]1C(=O)O[C@H](c3ccccc3)[C@H](c3ccccc3)N1[C@@H]2c1ccc(OCCO)cc1`, the z-score was 1.21 in assay [1]; 1.95 (inactive) in assay [2]; 0.0406 (inactive) in assay [3]; 1.93 (inactive) in [5]; 2.67 (inactive) in [6]; 0.14 (inactive) in assay [7]. The z-score in assay [8] is -0.35 (inactive); in assay [9] it was -0.285; in assay [12], -2.17; in assay [13] it was 1.56 (inactive); in assay [14], 0.0092 (inactive); in assay [15], 0.117 (inactive). Further, the composite z-score in assay [4] was 1.86 (inactive); in [10], -0.0883; in [11], 0.271 (inactive); in the assay with XIP peptide (Xip251-270), 0.591.
Consider `CCCCCCCCCCC(O)C1C=CC2C(=O)N(C)C(=O)C2N1Nc1cc(OC)c(OC)c(OC)c1` (centres undefined), for which the z-score in assay [1] was -2.36; in assay [2], -1.36 (inactive); in assay [3], -3.17 (inactive); in assay [5], 0.971 (inactive); in assay [6] it was 0.439 (inactive); in assay [7], -0.875 (inactive). The z-score was -1.12 (inactive) in [8]; -3.54 in [9]; -0.326 in assay [12]; -3.83 (inactive) in assay [13]; 0.569 (inactive) in assay [14]; -0.418 (inactive) in assay [15]. Besides, the composite z-score was -1.3 (inactive) in assay [4], -0.182 in assay [10], 0.275 (inactive) in assay [11] and -0.924 in the assay on XIP peptide (Xip251-270).
Take `CN(C)C(=O)[C@]1(CCS(=O)(=O)c2ccccc2)N=C(c2ccc(OCCCO)cc2)O[C@@H]1c1ccccc1`: the z-score is 1.4 in assay [1]; -0.265 (inactive) in assay [2]; -0.342 (inactive) in [3]; -0.484 (inactive) in assay [5]; -0.315 (inactive) in [6]; 0.582 (inactive) in assay [7]. Further, the z-score in assay [8] is -0.0986 (inactive); in [9] it was -0.155; in [12] it was -1.96; in assay [13], -5.77 (inactive); in assay [14], -0.161 (inactive); in [15], 0.0689 (inactive). The composite z-score in [4] was 0.524 (inactive); in assay [10], 0.0651; in [11] it was 0.428 (inactive); in the assay on XIP peptide (Xip251-270), 0.701.
For `CCCCNC(=O)c1ccc(C#C[Si](C(C)C)(C(C)C)C(C)C)c(OC(C)=O)c1`, the z-score was 0.236 in [1]; -0.152 (inactive) in [2]; 0.219 (inactive) in assay [3]; -0.623 (inactive) in [5]; 0.0679 (inactive) in assay [6]; 0.119 (inactive) in assay [7]. Also, the z-score in assay [8] was -0.0634 (inactive); in assay [9] it was 0.234; in assay [12], -2.74; in assay [13], -2.16 (inactive); in [14], 0.0917 (inactive); in assay [15] it was 0.331 (inactive). Also, the composite z-score in assay [4] is -1.29 (inactive); in assay [10] it was -0.165; in [11], -0.211 (inactive); in the assay with XIP peptide (Xip251-270), 0.413.

(Values after PubChem BioAssay.)
